Entries with a potency or affinity are not part of this list. Records with an inconclusive call do not appear. The source made the active and inactive calls.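 The calls were made as follows: active = compounds whose fitted curve lowers viable cell signal, with half-maximal concentration at most twice the top tested dose; inconclusive = flat curve showing 30 to 70% toxicity, or poor fit; inactive = the rest.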

This experiment can be described thus: mammalian cell viability loss – Alamar Blue, dry powder, cytotoxicity control for antifungal single agent project, dose response (AID 602188). To be noted: NIH-3T3 fibroblast viability, Alamar Blue fluorescence, 48 h; series mostly up to 26 µM. A general note: Resazurin is reduced to fluorescent resorufin, in cell work by metabolically active cells.
For the compound `NC(=O)c1cccc(C(=O)Nc2nc(-c3ccc4c(c3)CCCC4)cs2)c1`, the outcome was inactive.

On to `O=C(Nc1nc(-c2ccccc2)cs1)c1ccc(Br)s1`, for which the compound was classed as inactive. For the compound `O=C(Nc1nc(-c2ccc3c(c2)CCCC3)cs1)c1ccccc1`, the compound was called inactive. Consider `CCOC(=O)N1C(=O)C2(CCCCC2)N(c2ccc(C)cc2)C1=S`, for which the outcome was inactive.

Source of the values: PubChem BioAssay AID602188 (Broad Institute, 2012).
